40 compounds from PubChem BioAssay (Tox21) can be followed below.

Structures are written as SMILES. Records with an inconclusive call do not appear. Active and inactive are the calls of the source. Calls come from the whole dose curve.
% is set by controls: 0 for no effect and ±100 for the full control effect.

This assay is described as follows: qHTS assay to identify small molecule agonists or antagonists of the thyroid stimulating hormone receptor (TSHR) signaling pathway - wild type cell line counter screen (AID 1259384). To be noted: HEK293 wild type, cAMP HTRF counter-screen; series mostly up to 92.4 µM; cAMP activity change: at the top concentration. An excerpt:
U.S. Tox21 Program National Center for Advancing Translational Sciences [NCATS] NIH Chemical Genomics Center [NCGC] U.S. Environmental Protection Agency [EPA] National Institutes of Environmental Health Sciences [NIEHS] National Toxicology Program [NTP] U.S. Food and Drug Administration [FDA] Tox21 Assay Overview: TSHR is the receptor for thyrotropin (thyroid stimulating hormone or TSH), a member of the glycoprotein hormone family. TSH is released by the anterior pituitary gland and is the main regulator of thyroid gland growth and development. Upon binding circulating thyrotropin, a G-protein signal cascade activates adenylyl cyclase and […] cAMP concentration is increased. cAMP is a key second messenger involved extensively in cellular signal transduction pathways associated with the majority of G-protein coupled receptors (GPCRs). The activation of these GPCRs by neurotransmitters, lipids, nucleotides, peptides and hormones results in the activation or the inhibition of plasma membrane-bound adenylate cyclase through heterotrimeric G-proteins. A cell-based TSHR-Hek293 assay can be used to identify TSHR agonists. To eliminate the false positive compounds identified from screening a cell-based TSHR-Hek293 cell line, cAMP assay in a wild type Hek293 cells was used as a counter screening.
Tox21 Assay Protocol Summary: Hek293 cells (wild type) were dispensed at 800 cells/4 uL/well in 1536-well white plates using a Multidrop dispenser. After the assay plates were incubated at a 37 C/5% CO2 incubator for 18 hrs, 23 nL of compounds dissolved in DMSO, positive controls or DMSO only was transferred to the assay plate by a pin tool, followed by 1 ul medium containing Ro20-1724. After 30 min of incubation at room temperature, 2.5 ul/well of cAMP-d2 and 2.5 ul/well of anti-cAMP-cryptate were added respectively into the assay plates using a Flying Reagent Dispenser. The plates were incubated at room temperature for 1 hr. The fluorescence intensity in the plates was measured using an Envision plate reader. Each test compound was measured at 15 concentrations and in triplicates.
Take `ClC1(Cl)C2(Cl)C3(Cl)C4(Cl)C(Cl)(Cl)C5(Cl)C3(Cl)C1(Cl)C5(Cl)C24Cl` (stereo not given): the “cAMP activity change” value is -0.0393% (inactive). On the same count and under the same terms, in the case of `Nc1cc(Cl)ccc1Cl` it was 5.49% (inactive); in that of `BrCCCBr`, 5.6% (inactive); in that of `CCN(CC)CCN1C(=O)CN=C(c2ccccc2F)c2cc(Cl)ccc21`, -3.26% [at 42.5 µM, stronger effect = higher value] (inactive). The same measure, in the same setting: in the case of `COC(=O)C(C)N(C(=O)c1ccco1)c1c(C)cccc1C` (stereo not given) it was -3.67% (inactive); in that of `COC(=O)c1cc(Oc2ccc(Cl)cc2Cl)ccc1[N+](=O)[O-]`, -3.84% (inactive).

On to `O=[N+]([O-])c1ccc(CCl)cc1`, for which the “cAMP activity change” value was 2.37% (inactive). The same measure, in the same setting: in the case of `OCC(Br)CBr` (stereo not given) it was -2.59% (inactive).

Consider `Oc1cccc(Cl)c1Cl`, for which the “cAMP activity change” value is -3.44% (inactive). As for `CCCCCON=O`, the “cAMP activity change” value was -1.4% (inactive). On the same count and under the same terms, in the case of `CN(C)CCc1c[nH]c2ccccc12` it was -3.46% (inactive); in that of `CCC(C)c1cccc(C(C)CC)c1O` (stereo not given), -0.694% (inactive); in that of `Nc1ccc(Cl)cc1C(=O)c1ccccc1F`, -1.6% [at 42.5 µM, stronger effect = higher value] (inactive). For `CN1C2CCC(C)(C)C1CC(OC(=O)C(O)(c1cccs1)c1cccs1)C2` (stereo not given), the “cAMP activity change” value was 8.02% [at 42.5 µM, stronger effect = higher value] (inactive). Consider `CCCCCCCCCCCCCCn1cc[n+](C)c1`, for which the Potency result was “inactive”.

In the case of `COP(=S)(NC(C)C)Oc1ccc(C)cc1[N+](=O)[O-]` (stereo not given), the “cAMP activity change” value is -0.0606% (inactive).

For the compound `COc1ccc(Cc2nccc3cc(OC)c(OC)cc23)cc1OC`, the “cAMP activity change” value is 3.35% [at 42.5 µM, stronger effect = higher value] (inactive). As to `N#CSCc1ccccc1`, the “cAMP activity change” value was -0.0379% (inactive). For the compound `ClCBr`, the “cAMP activity change” value was 3.18% (inactive). Still for that read-out and setting: in the case of `O=[N+]([O-])C(Br)Br` it was 0.782% (inactive). On the same count and under the same terms, the value for `Cc1ccc([N+](=O)[O-])[c]2c1[O][Hg]2` was 9.02% [at 42.5 µM, stronger effect = higher value] (inactive). Regarding `Oc1ccc(Cl)c(Cl)c1`, the “cAMP activity change” value was 0.493% (inactive). With `Cc1cc(C2CC2)nc(Nc2ccccc2)n1`, the “cAMP activity change” value was 3.84% (inactive). Turning to `CCC(C)Nc1c([N+](=O)[O-])cc(C(C)(C)C)cc1[N+](=O)[O-]` (stereo not given), the “cAMP activity change” value was -3.22% (inactive). The same measure, in the same setting: in the case of `Cc1c([N+](=O)[O-])c(C)c([N+](=O)[O-])c(C(C)(C)C)c1[N+](=O)[O-]` it was -0.367% (inactive); in that of `CN=C=O`, 0.508% (inactive). For the compound `COc1ccc2[nH]cc(CCN(C(C)C)C(C)C)c2c1`, the “cAMP activity change” value was -2.74% (inactive). Take `CCCCON=O`: the “cAMP activity change” value is 3.54% (inactive).

In the case of `CC1(C)C(C=C(Cl)Cl)C1C(=O)OC(C#N)c1ccc(F)c(Oc2ccccc2)c1` (stereo not given), the “cAMP activity change” value is -5.68% (inactive).

As to `CCC1COC(Cn2cncn2)(c2ccc(Cl)cc2Cl)O1` (stereo not given), the “cAMP activity change” value was -2.56% (inactive). `CC(C)N(C(=O)CCl)c1ccccc1`: the Potency entry is “inactive”.

For the compound `CC(=O)C(Cl)C(=O)N(C)C` (stereo not given), the “cAMP activity change” value was -1.18% (inactive). Regarding `C[C@]12Cc3cn[nH]c3C[C@@H]1CC[C@@H]1[C@@H]2CC[C@@]2(C)[C@H]1CC[C@]2(C)O`, the “cAMP activity change” value was 0.776% [at 42.5 µM, stronger effect = higher value] (inactive). In the case of `CNC(=O)O/N=C(\C)C(C)S(C)(=O)=O` (stereo not given), the “cAMP activity change” value is -0.719% [at 872 µM, stronger effect = higher value] (inactive). For `Nc1ccccc1-c1ccccc1`, the “cAMP activity change” value is 1.04% (inactive).

Regarding `ClC1=C(Cl)[C@]2(Cl)[C@@H]3[C@H]4C[C@H]([C@@H]5O[C@H]45)[C@@H]3[C@@]1(Cl)C2(Cl)Cl`, the “cAMP activity change” value was -0.377% (inactive). Same read-out and setting: the value for `CC(Cc1ccccc1)N(C)Cc1ccco1` (stereo not given) was -3.5% [at 42.5 µM, stronger effect = higher value] (inactive); that for `C#CCO` was -0.471% (inactive); that for `CNC(C)(C)Cc1ccccc1` was -5.28% [at 42.5 µM, stronger effect = higher value] (inactive).

On to `C=C(C)C(=O)[O][Sn]([CH2]CCC)([CH2]CCC)[CH2]CCC`, for which the “cAMP activity change” value is 21.9% (inactive).
